Experiment in all cases: NCI-60 one-dose screen, 48 h (100 = growth as untreated, 0 = no growth, -100 = all killed)
Experiment [1] concerns NCI-H23 lung. As to conditions: 10 µM unless noted.
Experiment [2] deals with NCI-H226 lung. As to conditions: 10 µM unless noted.
The test system of experiment [3] is NCI-H322M lung. The settings on record: 10 µM unless noted.
Experiment [4] has as its system HOP-62 NSCLC. As to conditions: 10 µM unless noted.
Experiment [5] concerns NCI-H460 lung. As to conditions: 10 µM unless noted.
In experiment [6] the test system is HOP-92 NSCLC. The settings on record: 10 µM.
Experiment [7] concerns A549/ATCC NSCLC. The settings on record: 10 µM unless noted.
Experiment [8] concerns 786-0 renal. The settings on record: 10 µM unless noted.
The subject of experiment [9] is COLO 205 colon. The settings on record: 10 µM unless noted.
The test system of experiment [10] is DU-145 prostate. The settings on record: 10 µM unless noted.
Experiment [11] relates to K-562 leukemia. The settings on record: 10 µM unless noted.
Experiment [12] concerns MALME-3M melanoma. The settings on record: 10 µM unless noted.
The test system of experiment [13] is MDA-MB-231 breast. The settings on record: 10 µM unless noted.
In experiment [14] the test system is RXF 393 renal. As to conditions: 10 µM unless noted.
The subject of experiment [15] is SF-268 CNS. As to conditions: 10 µM unless noted.
For experiment [16], the system named is SF-295 CNS. As to conditions: 10 µM unless noted.
Experiment [17] relates to SF-539 CNS. As to conditions: 10 µM unless noted.
Experiment [18] deals with UACC-257 melanoma. As to conditions: 10 µM unless noted.
For experiment [19], the system named is M14 melanoma. As to conditions: 10 µM unless noted.

We go through 8 compounds from PubChem BioAssay (NCI).

This is part of a sample that, as a whole, favours compounds with a hit. Of some 83,000 tested, about 20% had one in any assay.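 Testing used 96-well plates and a 48-hour single-concentration exposure. Example: -40 means 40% of the starting cells died.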 Unmarked numbers belong to inactive results. The source made the active and inactive calls. Rule for the calls: active = growth percent below 10; inactive = the rest.

Consider `C=C(C)[C@@H]1CC[C@]2(C(=O)NCCCCCN(CCC#N)CCC#N)CC[C@]3(C)[C@H](CC[C@@H]4[C@@]5(C)CCC(=O)C(C)(C)[C@@H]5CC[C@]43C)[C@@H]12`, for which the growth in experiment [1] was 95.3%; in [2] it was 92.8%; in experiment [3], 116%; in [4] it was 82.6%; in experiment [5] it was 87.5%; in experiment [6], 97%. In addition, the growth was 90.9% in experiment [7]; 92% in experiment [8]; 111% in experiment [9]; 96.2% in experiment [10]; 96.9% in [11]; 119% in experiment [12]. Besides, the growth in experiment [13] is 107%; in experiment [14] it was 58.2%; in experiment [15], 81.5%; in experiment [16], 99.6%; in experiment [17], 101%; in [18], 103%. In [19], the growth was 97.6%.

Regarding `CNC(=O)c1cc(-n2ccc3cc(NC(=O)Nc4ccc(N5CCOCC5)c(C(F)(F)F)c4)ccc32)ccn1`, the growth was 50.4% in experiment [1]; 73.6% in [2]; 75.5% in experiment [3]; 55.7% in experiment [4]; 34.3% in experiment [5]; 56% in [6]. The growth in [7] is 36.4%; in [8], 13.6%; in experiment [9], 26.4%; in experiment [10], 54.9%; in experiment [11], 4.09% (active); in experiment [12], 82%. Further, the growth was 45.4% in experiment [13]; -27.5% (active) in experiment [14]; 72.6% in experiment [15]; 12.3% in experiment [16]; 23.3% in experiment [17]; 56.8% in experiment [18]. In experiment [19], the growth is 23.6%.

On to `COc1ccccc1C(=O)Nc1cccc2c1C(=O)C(=O)C=C2`, for which the growth in experiment [1] was 85.5%; in [2] it was 99.9%; in [3], 112%; in [4], 94.8%; in experiment [5], 103%; in experiment [6] it was 113%. Besides, the growth in experiment [7] is 88.7%; in experiment [8], 92.2%; in [9], 71.5%; in experiment [10], 93.6%; in experiment [11] it was 63.2%; in experiment [12], 95.4%. The growth is 80.7% in experiment [13]; 62.4% in [14]; 87% in experiment [15]; 98.8% in experiment [16]; 103% in experiment [17]; 106% in [18]. Also, in experiment [19], the growth was 119%.

Regarding `CC1(C)CC[C@]2(C(=O)N3CCOCC3)CC[C@]3(C)C(=CC[C@@H]4[C@@]5(C)C/C(=C/c6ccco6)C(=O)C(C)(C)[C@@H]5CC[C@]43C)[C@@H]2C1`, the growth was 86.6% in [1]; 69% in experiment [2]; 102% in experiment [3]; 87% in experiment [4]; 98.5% in experiment [5]; 77.8% in experiment [6]. The growth was 87.8% in experiment [7]; 79.5% in experiment [8]; 108% in experiment [9]; 73.2% in experiment [10]; 64.2% in experiment [11]; 97.4% in experiment [12]. Moreover, the growth was 85.5% in experiment [13]; -3.24% (active) in experiment [14]; 63.1% in [15]; 95.3% in [16]; 86.5% in [17]; 94.5% in [18]. For the same compound, in [19], the growth is 101%.

Turning to `Nc1nc(Nc2ccccc2SSc2ccccc2Nc2nc(N)nc(-c3cccc(Br)c3)n2)nc(-c2cccc(Br)c2)n1`, the growth was 31.6% in [1]; 47.8% in [2]; 94.8% in [3]; 11.8% in experiment [4]; 31.8% in experiment [5]; 86% in experiment [6]. Also, the growth in [7] was 1.19% (active); in experiment [8], 79.3%; in experiment [9] it was 116%; in experiment [10], 62.1%; in experiment [11], 58.8%; in experiment [12] it was 99.9%. In addition, the growth is 57.3% in experiment [13]; 58% in experiment [14]; 36.9% in experiment [15]; 29.8% in [16]; 95.2% in [17]; 112% in experiment [18]. The growth in experiment [19] is 90.4%.

`COc1ccc([C@@H]2c3[nH]c4ccccc4c3C[C@H]3C(=O)N(C4CCN(CC5CCCCC5)CC4)CC(=O)N23)c(OC)c1`: the growth in [1] is 93.3%; in experiment [2], 74.1%; in experiment [3] it was 90.3%; in experiment [4], 72.9%; in experiment [5], 82.5%; in experiment [6], 51.3%. Further, the growth is 72.2% in experiment [7]; 70.5% in [8]; 51.2% in [9]; 80.8% in experiment [10]; 22% in experiment [11]; 95.7% in experiment [12]. In addition, the growth in experiment [13] was 75.5%; in experiment [14], 28.7%; in [15], 67.2%; in experiment [16] it was 98.6%; in experiment [17] it was 78.6%; in experiment [18], 84.8%.

Take `COc1cc(-c2ccc3ncnc(NCc4ccccc4)c3c2)cnc1OC`: the growth was 67% in [1]; 68.3% in experiment [2]; 26.3% in experiment [3]; 36.2% in experiment [4]; 69.1% in experiment [5]; 5.49% (active) in experiment [6]. In addition, the growth in experiment [7] is 38.6%; in [8], 44.8%; in [9], 87.6%; in experiment [10], 24.3%; in experiment [11], 85.2%; in [12], 94.9%. For the same compound, the growth in [13] was 41.5%; in experiment [14], -18.3% (active); in [15], 46.5%; in experiment [16], 55.1%; in experiment [17], 48.7%; in experiment [18], 75.7%.

Regarding `CCCn1cnc2c(c1=N)C(c1ccc(F)cc1)c1sc3c(C)cccc3c1O2` (stereo not given), the growth in [1] is 25.7%; in experiment [2] it was 8.74% (active); in experiment [3], 49.9%; in experiment [4], 32%; in experiment [5], 8.38% (active); in [6], 33.5%. Moreover, the growth in [7] is 35.6%; in experiment [8], 23.5%; in [9], 52.2%; in experiment [10], 27.5%; in experiment [11], 5.29% (active); in [12], 47.1%. Moreover, the growth in experiment [13] was 53%; in experiment [14], -39% (active); in experiment [15], 53.8%; in experiment [16], -0.689% (active); in [17] it was -27.1% (active); in experiment [18] it was 70.8%. Moreover, in experiment [19], the growth was 9.53% (active).
